Screens: PubChem, National Center for Advancing Translational Sciences (NCATS)
Only some compounds are listed: those with a hit (about 1.9% of all), similar ones and a draw of the others.
RXFP1 antag: qHTS Assay for Antagonists of the Relaxin Receptor RXFP1; HEK293-RXFP1, relaxin-stimulated cAMP HTRF, 30 min; stronger effect = lower value; activity change, negative = inhibition, % at 57.5 µM; actives 0.59% (n = 350,000); AID 1259400, 2018;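 active = activity change of -60% or lower, but not beyond a set lower limit; inconclusive = change between -60% and -40%, or beyond the set limit; inactive = change above -40%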; note: % is set by controls: 0 for no effect and ±100 for the full control effect
Giardia killer: Small Molecules that selectively kill Giardia lamblia: qHTS | Giardia lamblia trophozoite viability | activity change, % at 7.66 µM, hits read low | actives 0.15% (n = 340,000); in the data active = activity change below about -80%; inconclusive = between about -30% and that limit;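 note: parasites exposed to compound for two days anaerobically before the ATP read; % is set by controls: 0 for no effect and ±100 for the full control effect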
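Viability, read as ATP luminescence: trophozoites at 100 cells/well, compound added, 48 hrs anaerobic at 37 deg C, then 15-30 min room-temperature development before reading.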
NPSR antagonist: qHTS Assay for Antagonists of the Neuropeptide S Receptor: cAMP Signal Transduction; Q6W5P4; CHO-NPSR cells, cAMP TR-FRET, antagonist mode; Potency, µM (highest dose often 38.3 µM), for inactives: at the top dose activity change, negative = inhibition, usual class: inhibitors; actives 1% (n = 220,000); note: potency is the fitted concentration of half-maximal effect; % is set by controls: 0 for no effect and ±100 for the full control effect; nearly all actives have a fitted effect of over 50% in size
Target sequence (Q6W5P4 whole entry, looked up): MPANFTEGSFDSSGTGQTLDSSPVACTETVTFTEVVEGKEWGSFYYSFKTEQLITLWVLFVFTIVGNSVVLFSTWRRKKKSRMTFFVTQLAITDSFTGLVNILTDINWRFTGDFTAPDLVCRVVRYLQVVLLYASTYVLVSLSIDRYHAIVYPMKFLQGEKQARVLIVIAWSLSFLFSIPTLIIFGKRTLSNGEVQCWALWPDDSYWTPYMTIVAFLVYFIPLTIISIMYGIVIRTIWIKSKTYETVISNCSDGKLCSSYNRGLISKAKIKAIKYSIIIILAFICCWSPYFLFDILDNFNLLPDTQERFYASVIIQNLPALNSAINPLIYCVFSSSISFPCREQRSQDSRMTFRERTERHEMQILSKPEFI
RXFP1 ag: qHTS Assay for Agonists of the Relaxin Receptor RXFP1; Potency, µM (top dose mostly 57.5 µM), for the others: at the highest dose activation, actives largely listed as activators; Relaxin receptor 1 (Homo sapiens), Q9HBX9; AID 2676, 2010; actives 0.3% (n = 370,000); HEK293T-RXFP1 cAMP TR-FRET, 30 min; response scale: percent of porcine relaxin response, buffer zero; note: potency is the fitted concentration of half-maximal effect; % is set by controls: 0 for no effect and ±100 for the full control effect; nearly all actives have a fitted effect of over 60% in size
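HEK293 cells stably expressing RXFP1, treated 30 min at 37C with compounds plus PDE4 inhibitor Ro 20174; cAMP measured by HTRF TR-FRET. Normalized to buffer and 29 nM porcine relaxin; EC50 by Hill fit.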
BRCA1 expr act: qHTS Assay to Identify Small Molecule Activators of BRCA1 Expression | actives 1.1% (n = 380,000) | Potency, µM (doses to about 46.1 µM), for the others: top-dose activation, actives largely listed as activators | MCF7-BRCA1-FFLuc reporter, luminescence, 48 h; response scale: scaled: vehicle 0%, 10 µM genistein 100%; note: potency is the fitted concentration of half-maximal effect; nearly all actives have a fitted effect of over 80% in size
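MCF7-BRCA1-FFLuc, 2000 cells/well; 2 h attach, 37 °C/5% CO2; compound 48 h; luciferase substrate 15 min; luminescence end-point. Norm. to genistein 10 microM max activation and DMSO; concentration-response curves fitted.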
IL-2 act: qHTS of IL-2 Activators; activation, % (series mostly up to about 46 µM); actives 0.065% (n = 360,000); IL-2 activation reporter assay, cell-based qHTS; stimulated with anti-CD3/CD4/CD28 beads; in transgenic mouse T cells; AID 652025, 2013; in the data active = activation above about 50%; inconclusive = mostly about 30% to 49%; note: 0% is about no effect
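Readout is EGFP and DsRed signal by fluorescent plate cytometry after 18 h at 37 degrees C. Transgenic mouse T cells (750/well) received compound for 60 min before bead stimulation (anti-CD3, anti-CD4, anti-CD28); memory T cells served as non-tolerant control.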
The depositor's hits bear a star; [ ] = another dose, or the depositor's remark. Unless noted, calls come from the whole dose curve; as a rule, active = well fitted curve in the direction sought with a large enough effect; inconclusive = small, poorly fitted or top-dose-only effect, or another doubt; inactive = no such curve, though single readings can be large; an effect the other way counts as inactive or inconclusive.

Results for Cn1c(C(=O)NC2CCCCC2)cc2sccc21 ?
RXFP1 antag: -11; Giardia killer: -13; NPSR antagonist: inconclusive; RXFP1 ag: 2%; BRCA1 expr act: 5.6µM*; IL-2 act: -1

Results for COc1ccc(CN2C(=O)N(c3ccc(F)cc3)C(=O)C2CC(=O)Nc2cc(OC)cc(OC)c2)cc1 (configuration not stated) ?
RXFP1 antag: 9; RXFP1 ag: 1%

How did COCCNC(=O)c1ccc2c(Cl)c3c(nc2c1)CCC3 do in these assays?
RXFP1 antag: -8; Giardia killer: -14; RXFP1 ag: 3%; BRCA1 expr act: 5µM*; IL-2 act: -6

What do the screens show for `COc1ccc(OC)c(NC(=O)CCCOc2cc(=O)n(C)c3ccccc23)c1`?
RXFP1 antag: -1; RXFP1 ag: 1%

How did Nc1ccc(/C=C/c2cc(Cl)nc3ccccc23)cc1 do in these assays?
BRCA1 expr act: -59%

Results for O=C(c1nnsc1S(=O)(=O)c1ccc(Cl)cc1)N1CCOCC1 ?
RXFP1 antag: 21; Giardia killer: 24; NPSR antagonist: -37%; RXFP1 ag: -1%; BRCA1 expr act: -93%; IL-2 act: -1

What do the screens show for `Cc1nc2ccc(NC(=O)CCC3CCCC3)cc2s1`?
RXFP1 antag: 6; Giardia killer: -7; RXFP1 ag: 0%; BRCA1 expr act: 11µM*; IL-2 act: -1

What do the screens show for `COC(=O)c1c(NC(=O)Cc2ccccc2)sc(C)c1C`?
RXFP1 antag: -13; Giardia killer: 1; NPSR antagonist: -9%[46.1 µM]; RXFP1 ag: 1%; BRCA1 expr act: -24%; IL-2 act: -1

How did CCOC(=O)C1=C(N)OC2=C(C(=O)CC(C)(C)C2)C1c1ccc(C)s1 (configuration not stated) do in these assays?
RXFP1 antag: -62*; Giardia killer: 0; NPSR antagonist: -33%; RXFP1 ag: -4%; BRCA1 expr act: -3%; IL-2 act: 3

What do the screens show for `CCCCOc1ccc(/C(N)=N/O)cc1`?
RXFP1 antag: 12; Giardia killer: 6; NPSR antagonist: 8%[46.1 µM]; RXFP1 ag: -2%; BRCA1 expr act: 11µM*; IL-2 act: -1

How did CCN(CCCN(C)C)c1ccc(/C=C/c2ccnc3ccccc23)cc1 do in these assays?
BRCA1 expr act: -14%

How did CCc1ccc(CN(Cc2ccco2)C(=O)c2ccc(C)cc2)cc1 do in these assays?
RXFP1 antag: -68*; RXFP1 ag: -1%

Results for O=C(O)CCCN1C(=O)/C(=C\c2ccccc2OCc2ccccc2)SC1=S ?
RXFP1 antag: -32; Giardia killer: -4; RXFP1 ag: 2%; BRCA1 expr act: -22%; IL-2 act: 1

How did CC(=O)N/N=C\c1ccccc1OC/C=C/c1ccccc1 do in these assays?
RXFP1 antag: -14; Giardia killer: -13; RXFP1 ag: 0%; BRCA1 expr act: 2.8µM*; IL-2 act: 2

What do the screens show for `Cc1cccc(-c2nc(C#N)c(NC3CCCCC3)o2)c1`?
RXFP1 antag: -23; Giardia killer: -16; NPSR antagonist: -21%[7.67 µM]; RXFP1 ag: 0%; BRCA1 expr act: 3.2µM*; IL-2 act: 2

How did CCCN1C(=O)/C(=C/c2ccncc2)SC1=S do in these assays?
RXFP1 antag: 1; Giardia killer: 6; NPSR antagonist: 3%; RXFP1 ag: 0%; BRCA1 expr act: 4%; IL-2 act: -3

Results for CCCCCCn1c(/C=C/c2ccccc2)nc2ccccc21 ?
RXFP1 antag: -35; Giardia killer: -16; RXFP1 ag: 8%; BRCA1 expr act: 98%

How did CCCCNC(=O)c1cnn2c(C)c(Cc3c(C)cc(C)cc3C)c(C)nc12 do in these assays?
RXFP1 antag: -61*; RXFP1 ag: 1%

Results for Cc1cccc(-c2noc(-c3cc(C(C)C)[nH]n3)n2)c1 ?
RXFP1 antag: -12; RXFP1 ag: 1%

How did Fc1ccc(CSc2nnc(-c3cccs3)o2)cc1 do in these assays?
RXFP1 antag: 1; Giardia killer: -15; NPSR antagonist: inconclusive; RXFP1 ag: 3%; BRCA1 expr act: inconclusive; IL-2 act: 1

What do the screens show for `Cc1ccc(F)cc1NC(=O)COC(=O)c1ccc(S(C)(=O)=O)c([N+](=O)[O-])c1`?
Giardia killer: -10; BRCA1 expr act: 0%

How did CCOc1ccc(-c2cn(-c3ccccc3OC)c(=S)[nH]2)cc1 do in these assays?
RXFP1 antag: -20; Giardia killer: -8; RXFP1 ag: 4%; BRCA1 expr act: 15%; IL-2 act: -1

How did CCOC(=O)C(C(=O)Nc1ccccc1)C1CCCCC1 (configuration not stated) do in these assays?
RXFP1 antag: 0; Giardia killer: 17; NPSR antagonist: -4%[46.1 µM]; RXFP1 ag: 2%; BRCA1 expr act: -10%; IL-2 act: 3

What do the screens show for `CC(C)(C)c1ccc(C(=O)N2CCC(C(=O)NCC3CCCO3)CC2)cc1` (configuration not stated)?
RXFP1 antag: 8; Giardia killer: -4; NPSR antagonist: -15%[46.1 µM]; RXFP1 ag: 1%; BRCA1 expr act: 8.9µM*; IL-2 act: 1

What do the screens show for `Cc1ccc(S(=O)(=O)Nc2ccccc2/C=N/c2nc3ccccc3n2C(C)C)cc1`?
RXFP1 antag: -64*; Giardia killer: 8; NPSR antagonist: -25%; RXFP1 ag: 0%; BRCA1 expr act: -48%; IL-2 act: -3

What do the screens show for `NC(=O)c1c(NC(=O)C2COc3ccccc3O2)sc2c1CCN(Cc1ccccc1)C2` (configuration not stated)?
RXFP1 antag: -97*; Giardia killer: 26; NPSR antagonist: inconclusive; RXFP1 ag: 6%; BRCA1 expr act: -22%; IL-2 act: 401*

Results for CCn1cc(C=C2C(=O)c3ccccc3C2=O)c2ccccc21 ?
RXFP1 antag: 3; Giardia killer: 10; NPSR antagonist: -5%; RXFP1 ag: 1%; BRCA1 expr act: -20%; IL-2 act: 108*

Results for O=C(NC(=S)NCCO)c1sc2ccccc2c1Cl ?
RXFP1 antag: -2; Giardia killer: -23; NPSR antagonist: -3%; RXFP1 ag: -1%; BRCA1 expr act: 11µM*; IL-2 act: 2

Results for Cc1ccc(CSc2ccc(-c3ccco3)nn2)cc1 ?
RXFP1 antag: -14; Giardia killer: 37; NPSR antagonist: -19%[46.1 µM]; RXFP1 ag: -1%; BRCA1 expr act: 3.5µM*; IL-2 act: 0
